The values that follow come from PubChem BioAssay (NCI).

A short description of assay [1]: NCI Yeast Anticancer Drug Screen. Data for the rad50 strain (AID 155).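 Also: 0% = growth of vehicle-only cultures of the same strain.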 The settings on record: S. cerevisiae rad50 strain growth inhibition, active compounds read high. Put shortly: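 Vehicle-treated cultures provide the reference for the growth inhibition reported for compound-exposed, repair-deficient yeast.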
Assay [2] in a line: NCI Yeast Anticancer Drug Screen. Data for the mec2-1 strain (AID 157). To be noted: S. cerevisiae mec2-1 strain, active compounds read high. The procedure, abridged: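 Compounds were applied to mec2-1 yeast cells. Their growth was then compared with that of vehicle-treated cultures to give growth inhibition.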
Assay [3] in a line: NCI Yeast Anticancer Drug Screen. Data for the sgs1 mgt1 strain (AID 161).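 Also: 0% = growth of cultures given vehicle only.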 The settings on record: S. cerevisiae sgs1 mgt1 strain, active compounds read high. Put shortly: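 Yeast cells carrying a defined DNA-repair defect were exposed to test compounds. Growth inhibition was measured relative to vehicle-treated controls.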
Assay [4] can be described thus: NCI Yeast Anticancer Drug Screen. Data for the cln2 rad14 strain (AID 165).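 Also: 0% = growth equal to vehicle treated cultures.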 To be noted: S. cerevisiae cln2 rad14 strain, active compounds read high. Put shortly:
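Strain: cln2 rad14 yeast, altered in cell cycle control and DNA damage repair. Read-out: growth inhibition vs vehicle.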

Assay [5] is described as follows: NCI Yeast Anticancer Drug Screen. Data for the bub3 strain (AID 167). To be noted: S. cerevisiae bub3 mutant strain, active compounds read high. Put shortly: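 Mutant yeast screening strain plus compound; vehicle-treated cultures serve as the 0% inhibition reference.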
Assay [6] in a line: NCI Yeast Anticancer Drug Screen. Data for the mlh1 rad18 strain (AID 175). The settings on record: S. cerevisiae mlh1 rad18 strain growth inhibition, active compounds read high. Put shortly:
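A repair-deficient yeast strain is exposed to test compound, and growth is scored relative to vehicle-treated controls.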

Where [7] appears, read: at 5.0 µM (retest, dose inferred, filed as 0.5).
The mark [8] stands for this setting: at 50.0 µM (retest, dose inferred, filed as 5.0).

The panel holds about 79,000 compounds, 15% with a hit somewhere; the sample as a whole holds those more often. A number with no mark means an inactive call. The source made the active and inactive calls. Rule as the data show it: active = growth inhibition above about 70%; inactive = the rest.

`O=C1C(c2ccccc2)=[N+]([O-])c2cc([N+](=O)[O-])c(/C(Cl)=C/c3ccccc3)cc21`: the growth inhibition in assay [1] (setting [7]) was 4%; in assay [1] (setting [8]), 8%; in assay [1] (at 50.0 µM) it was 54.8%; in assay [2] (setting [7]), 5%; in assay [2] (setting [8]) it was 33%; in assay [2] (at 50.0 µM) it was 94.5% (active). In addition, the growth inhibition in assay [3] (setting [7]) is 6%; in assay [3] (setting [8]), 16%; in assay [3] (at 50.0 µM), 71.5% (active); in assay [4] (setting [7]), 11%; in assay [4] (setting [8]), 9%; in assay [4] (at 50.0 µM), 39.2%. Further, the growth inhibition was 7% in assay [5] (setting [7]); 7% in assay [5] (setting [8]); 97.9% (active) in assay [5] (at 50.0 µM); 3% in assay [6] (setting [7]); 3% in assay [6] (setting [8]); 96.2% (active) in assay [6] (at 50.0 µM).
On to `c1cc(Nc2ccc(Nc3ccc(CN4CCCCC4)cc3)cc2)ccc1CN1CCCCC1`, for which the growth inhibition in assay [1] (setting [7]) is 39%; in assay [1] (setting [8]), 98% (active); in assay [1] (at 50.0 µM) it was 81.8% (active); in assay [2] (setting [7]) it was 31%; in assay [2] (setting [8]), 99% (active); in assay [2] (at 50.0 µM) it was 89.8% (active). The growth inhibition was 66% in assay [3] (setting [7]); 99% (active) in assay [3] (setting [8]); 90.9% (active) in assay [3] (at 50.0 µM); 54% in assay [4] (setting [7]); 99% (active) in assay [4] (setting [8]); 83.2% (active) in assay [4] (at 50.0 µM). For the same compound, the growth inhibition in assay [5] (setting [7]) is 63%; in assay [5] (setting [8]) it was 99% (active); in assay [5] (at 50.0 µM), 89.2% (active); in assay [6] (setting [7]), 36%; in assay [6] (setting [8]), 98% (active); in assay [6] (at 50.0 µM), 87.5% (active).
With `Cc1ccccc1Sc1ncnc2ccccc12`, the growth inhibition was 2% in assay [1] (setting [7]); 34% in assay [1] (setting [8]); 85.5% (active) in assay [1] (at 50.0 µM); 3% in assay [2] (setting [7]); 49% in assay [2] (setting [8]); 73.8% (active) in assay [2] (at 50.0 µM). Also, the growth inhibition in assay [3] (setting [7]) is -13%; in assay [3] (setting [8]), 70% (active); in assay [3] (at 50.0 µM) it was 55.5%; in assay [4] (setting [7]), 1%; in assay [4] (setting [8]) it was -1%; in assay [4] (at 50.0 µM), 5.45%. In addition, the growth inhibition in assay [5] (setting [7]) is -5%; in assay [5] (setting [8]) it was 7%; in assay [5] (at 50.0 µM), 37.6%; in assay [6] (setting [7]), -7%; in assay [6] (setting [8]), 48%; in assay [6] (at 50.0 µM) it was 70.9% (active).
For `CC(=O)Oc1ccc(C23CC4CC(CC(C4)C2)C3)cc1`, the growth inhibition in assay [1] (setting [7]) is -2%; in assay [1] (setting [8]), 98% (active); in assay [1] (at 50.0 µM), 98.8% (active); in assay [2] (setting [7]), -2%; in assay [2] (setting [8]) it was 99% (active); in assay [2] (at 50.0 µM) it was 98.5% (active). For the same compound, the growth inhibition in assay [3] (setting [7]) was 16%; in assay [3] (setting [8]) it was 99% (active); in assay [3] (at 50.0 µM), 98.6% (active); in assay [4] (setting [7]), -36%; in assay [4] (setting [8]) it was 99% (active); in assay [4] (at 50.0 µM), 96.6% (active). Besides, the growth inhibition in assay [5] (setting [7]) was 25%; in assay [5] (setting [8]), 108% (active); in assay [5] (at 50.0 µM) it was 98.8% (active); in assay [6] (setting [7]), 10%; in assay [6] (setting [8]), 99% (active); in assay [6] (at 50.0 µM), 98.3% (active).
Consider `c1ccc(CN(CCCOc2ccccc2)Cc2ccccc2)cc1`, for which the growth inhibition in assay [1] (setting [7]) is 2%; in assay [1] (setting [8]) it was 25%; in assay [1] (at 50.0 µM), 56.4%; in assay [2] (setting [7]), -4%; in assay [2] (setting [8]), 53%; in assay [2] (at 50.0 µM), 29.9%. In addition, the growth inhibition was 5% in assay [3] (setting [7]); 85% (active) in assay [3] (setting [8]); 76.5% (active) in assay [3] (at 50.0 µM); 3% in assay [4] (setting [7]); 15% in assay [4] (setting [8]); 72.3% (active) in assay [4] (at 50.0 µM). Further, the growth inhibition in assay [5] (setting [7]) is 15%; in assay [5] (setting [8]), 71% (active); in assay [5] (at 50.0 µM) it was 79.8% (active); in assay [6] (setting [7]), 25%; in assay [6] (setting [8]), 77% (active); in assay [6] (at 50.0 µM), 80.5% (active).
`Cc1cc(NCCCCCCCNc2cc(C)nc3cc(N)ccc23)c2ccc(N)cc2n1`: the growth inhibition was 4% in assay [1] (setting [7]); 85% (active) in assay [1] (setting [8]); 79.6% (active) in assay [1] (at 50.0 µM); -11% in assay [2] (setting [7]); 76% (active) in assay [2] (setting [8]); 85.5% (active) in assay [2] (at 50.0 µM). Further, the growth inhibition in assay [3] (setting [7]) is 12%; in assay [3] (setting [8]), 78% (active); in assay [3] (at 50.0 µM), 86% (active); in assay [4] (setting [7]), 12%; in assay [4] (setting [8]), 45%; in assay [4] (at 50.0 µM) it was 82% (active). Also, the growth inhibition in assay [5] (setting [7]) is -12%; in assay [5] (setting [8]) it was 82% (active); in assay [5] (at 50.0 µM), 87% (active); in assay [6] (setting [7]), -3%; in assay [6] (setting [8]) it was 83% (active); in assay [6] (at 50.0 µM), 91.5% (active).
As for `CCCCNc1ncc(OCC)c(NCCCC)n1`, the growth inhibition in assay [1] (setting [7]) was 1%; in assay [1] (setting [8]), -1%; in assay [1] (at 50.0 µM), 73.5% (active); in assay [2] (setting [7]) it was 4%; in assay [2] (setting [8]) it was -44%; in assay [2] (at 50.0 µM), 88.9% (active). Besides, the growth inhibition in assay [3] (setting [7]) is 0%; in assay [3] (setting [8]), 4%; in assay [3] (at 50.0 µM), 92.5% (active); in assay [4] (setting [7]), -2%; in assay [4] (setting [8]), 4%; in assay [4] (at 50.0 µM), 42.6%. Moreover, the growth inhibition was 39% in assay [5] (setting [7]); 23% in assay [5] (setting [8]); 94.9% (active) in assay [5] (at 50.0 µM); 0% in assay [6] (setting [7]); 1% in assay [6] (setting [8]); 77.7% (active) in assay [6] (at 50.0 µM).
`CC1=C(C(=O)Nc2ccc(Cl)c(Cl)c2)C(c2ccco2)C(C(=O)Nc2ccc(Cl)c(Cl)c2)=C(C)N1`: the growth inhibition was 41% in assay [1] (setting [7]); 41% in assay [1] (setting [8]); 88.7% (active) in assay [1] (at 50.0 µM); 22% in assay [2] (setting [7]); 22% in assay [2] (setting [8]); 87.7% (active) in assay [2] (at 50.0 µM). The growth inhibition was -4% in assay [3] (setting [7]); -4% in assay [3] (setting [8]); 89.3% (active) in assay [3] (at 50.0 µM); 24% in assay [4] (setting [7]); 24% in assay [4] (setting [8]); 88.2% (active) in assay [4] (at 50.0 µM). Also, the growth inhibition in assay [5] (setting [7]) is 10%; in assay [5] (setting [8]), 10%; in assay [5] (at 50.0 µM) it was 89% (active); in assay [6] (setting [7]) it was 36%; in assay [6] (setting [8]), 36%; in assay [6] (at 50.0 µM), 87.6% (active).
For `Cc1c[nH]c2nc(C)n(-c3ccccc3)c(=N)c12`, the growth inhibition in assay [1] (setting [7]) is -1%; in assay [1] (setting [8]) it was 2%; in assay [1] (at 50.0 µM) it was 6.1%; in assay [2] (setting [7]), 1%; in assay [2] (setting [8]), -3%; in assay [2] (at 50.0 µM), 16.5%. The growth inhibition in assay [3] (setting [7]) is -3%; in assay [3] (setting [8]) it was 3%; in assay [3] (at 50.0 µM) it was 2.5%; in assay [4] (setting [7]) it was 2%; in assay [4] (setting [8]), -8%; in assay [4] (at 50.0 µM) it was 38%. For the same compound, the growth inhibition in assay [5] (setting [7]) was -3%; in assay [5] (setting [8]), -3%; in assay [5] (at 50.0 µM), -6.85%; in assay [6] (setting [7]) it was -2%; in assay [6] (setting [8]), -2%; in assay [6] (at 50.0 µM), 8.65%.
For the compound `CN(C)c1ccccc1[CH2][Ga]([Cl])[CH2]c1ccccc1N(C)C`, the growth inhibition in assay [1] (setting [7]) is 15%; in assay [1] (setting [8]), 96% (active); in assay [1] (at 50.0 µM) it was 88.9% (active); in assay [2] (setting [7]), -1%; in assay [2] (setting [8]) it was 98% (active); in assay [2] (at 50.0 µM), 92.6% (active). Moreover, the growth inhibition in assay [3] (setting [7]) is 13%; in assay [3] (setting [8]), 51%; in assay [3] (at 50.0 µM) it was 90.8% (active); in assay [4] (setting [7]), 16%; in assay [4] (setting [8]), 98% (active); in assay [4] (at 50.0 µM), 90.3% (active). The growth inhibition in assay [5] (setting [7]) was 9%; in assay [5] (setting [8]), 97% (active); in assay [5] (at 50.0 µM) it was 91.3% (active); in assay [6] (setting [7]), 26%; in assay [6] (setting [8]), 98% (active); in assay [6] (at 50.0 µM), 89.2% (active).
